Assay outcomes: PubChem, several laboratories
Only some compounds are listed: those with a hit (about 4.7% of all), similar ones and a draw of the others.
rCAG RNA binder = binders of r(CAG) RNA repeats, primary screen, biochemical, fluorescence. r(CAG) RNA repeat, TO-PRO-1 dye displacement fluorescence. inhibition, % at 3 µM. hit rate 1.3% among 370,000;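 active = inhibition above the plate cutoff, the mean of all test compounds on that plate plus 3 SD, cut at about 35% in these data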;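 note: 0% = DMSO alone and 100% = 100 µM mitoxantrone as full dye displacement; higher means more dye released from RNA so lower well fluorescence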
ADAM10 inh = human ADAM10 inhibitors, primary screen, biochemical, QFRET, HTS; recombinant ADAM10, EDANS/DABCYL FRET peptide cleavage, 3 h; inhibition, % at 7 µM; hit rate 0.62% among 370,000;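 active = inhibition above a per-campaign cutoff equal to the mean of compounds falling between control-based bounds plus 3 SD, cut at about 20% in these data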;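 note: 0% = DMSO wells while the 100% control is not disclosed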
proKLK7 act = proKLK7 zymogen activators, primary screen, biochemical, fluorescence intensity; Kallikrein-7 (Homo sapiens), P49862; purified proKLK7, EDANS-DABCYL substrate fluorescence; 100% is mature enzyme control, 0% vehicle; activation, % at 7 µM; hit rate 0.9% among 370,000; AID 652039, 2013;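 active = activation above the mean of all tested compounds plus 3 SD, computed per campaign excluding outliers beyond control limits, cut at about 13% in these data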
Target sequence (P49862 whole entry, looked up): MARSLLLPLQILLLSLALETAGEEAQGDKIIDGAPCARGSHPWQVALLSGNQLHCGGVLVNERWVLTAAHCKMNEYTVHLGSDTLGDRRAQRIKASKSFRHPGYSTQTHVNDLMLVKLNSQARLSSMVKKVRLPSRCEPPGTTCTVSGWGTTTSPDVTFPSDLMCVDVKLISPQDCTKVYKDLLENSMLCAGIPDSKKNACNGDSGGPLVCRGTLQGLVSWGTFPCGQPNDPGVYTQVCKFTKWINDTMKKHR
Pemphigus Ab inh = inhibitors of pemphigus antibody binding to DSG3, primary screen, biochemical, bead-based, flow cytometry, scFv-GFP | hit rate 0.48% among 310,000 | DSG3-coupled beads, scFv-anti-DSG3-GFP binding; stronger effect = lower value | AID 588358, 2011 | Desmoglein-3 (Homo sapiens), P32926 | binding (percent of control), % at 10 µM;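 active = binding more than 3 SD below its plate's average and above zero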
MPTP inh = mitochondrial permeability transition pore inhibitors, primary screen, biochemical, isolated mouse mitochondria, absorbance | Ca2+ swelling absorbance, 30 min | inhibition, % at 10 µM | hit rate 1.4% among 360,000 | AID 602449, 2012;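 active = inhibition of 50% or more, scaled per plate between neutral and stimulator controls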;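 note: 0% = DMSO wells given calcium and 100% = 1 mM EGTA wells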
ADAM17 inh = ADAM17 inhibitors, primary screen, biochemical, QFRET | Disintegrin and metalloproteinase domain-containing protein 17 (Homo sapiens), P78536 | recombinant ADAM17, EDANS/DABCYL FRET peptide cleavage | inhibition, % at 6.95 µM | hit rate 0.83% among 370,000;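 active = inhibition above the mean of compounds lying between control limits plus 3 SD, set per campaign, cut at about 8.5% in these data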;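 note: 0% = DMSO-only wells as the low control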
ADAM10 confirm = human ADAM10 inhibitors, confirmation, biochemical, QFRET, triplicate. shares compounds with ADAM10 inh. ADAM10 QFRET peptide cleavage, EDANS fluorescence. inhibition, % at 6.95 µM. hit rate 1% among 2,100. AID 743208, 2013;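 active = inhibition above about 20% chosen separately for each screening run, limit read from the data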;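 note: 0% = DMSO wells and 100% = marimastat wells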
ADAM17 counter = ADAM17 inhibitors, counter-screen for ADAM10 exosite inhibitor project, biochemical, QFRET, high throughput | shares compounds with ADAM10 inh | ADAM17 QFRET peptide cleavage, EDANS fluorescence | inhibition, % at 6.95 µM | hit rate 0.5% among 2,100 | AID 743214, 2013;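 active = mean triplicate inhibition above the solvent-only control wells' mean plus 3 SD, cut at about 12% in these data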;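 note: 0% = DMSO wells and 100% = marimastat wells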
Starred values were filed as active, the others as inactive.

Screening CCc1nc(NCCC(C)C)c(C#N)c2c1CCCC2 returned rCAG RNA binder 1, ADAM10 inh -1, proKLK7 act 0, Pemphigus Ab inh 105, MPTP inh -4 and ADAM17 inh 1.
O=C(NCCNc1ccc([N+](=O)[O-])cc1C(F)(F)F)c1cccc(F)c1 was read as rCAG RNA binder 0, ADAM10 inh 20*, proKLK7 act 0, Pemphigus Ab inh 94, MPTP inh 34, ADAM17 inh -2, ADAM10 confirm 1 and ADAM17 counter 0.
Screening CC1=C(c2ccccc2)C(=O)C(C)(C)CC1=O returned rCAG RNA binder 2, ADAM10 inh -8, proKLK7 act 0 and ADAM17 inh 1.
Screening Cc1ccccc1NC(=O)Nc1cccs1 returned rCAG RNA binder 6, ADAM10 inh 3, proKLK7 act 0, Pemphigus Ab inh 102, MPTP inh 4 and ADAM17 inh -4.
Screening CC1CCCCC12NC(=O)N(CC(=O)Nc1ccc(Cl)c(S(=O)(=O)N3CCOCC3)c1)C2=O (stereo not given) returned rCAG RNA binder 4, ADAM10 inh 2, proKLK7 act 0, Pemphigus Ab inh 107, MPTP inh -1 and ADAM17 inh -2.
CCOc1ccc(CCN2C(=S)N([C@@H](Cc3ccc(O)cc3)CN3CCC[C@@H]3CN3C(=S)NC[C@@H]3CC(C)C)C[C@@H]2Cc2ccccc2)cc1 was read as rCAG RNA binder 18, ADAM10 inh 21*, proKLK7 act 0, MPTP inh 1, ADAM17 inh 4, ADAM10 confirm 12 and ADAM17 counter 5.
For Cc1ccc(N=C(NOCc2ccc(Cl)cc2Cl)c2nonc2N)c(C)c1 the results were rCAG RNA binder 4, ADAM10 inh 21*, proKLK7 act 0, Pemphigus Ab inh 121, MPTP inh 5, ADAM17 inh 5, ADAM10 confirm 7 and ADAM17 counter 2.
Screening CN1C2=N[C@H](c3ccccc3)CC(=O)N2/C(=C\c2ccccc2)C1Cc1ccccc1 (stereo not given in full) returned rCAG RNA binder 2, ADAM10 inh -4, proKLK7 act 0 and ADAM17 inh -4.
`COc1ccc2c(c1)C[C@]1(C)c3ccccc3C(=O)N(Cc3ccccc3)[C@H]21` gave rCAG RNA binder -6, ADAM10 inh 26*, proKLK7 act 2, Pemphigus Ab inh 96, MPTP inh 0, ADAM17 inh 5, ADAM10 confirm 3 and ADAM17 counter 1.
`COc1ccc(N2CC(O)=C(c3nc(-c4ccc(Br)cc4)cs3)C2=N)cc1` gave rCAG RNA binder 1, ADAM10 inh -12, proKLK7 act -1, Pemphigus Ab inh 95, MPTP inh 1 and ADAM17 inh -5.
COc1ccc(NC(=O)c2ccc(F)cc2)cc1S(=O)(=O)Nc1cc(C)ccc1Br was read as rCAG RNA binder 10, ADAM10 inh 23*, proKLK7 act 1, Pemphigus Ab inh 94, MPTP inh -14, ADAM17 inh 8, ADAM10 confirm 8 and ADAM17 counter 3.
Screening CCSc1nc2c(c(=O)[nH]c(=O)n2C)n1C/C=C(/C)Cl returned rCAG RNA binder -2, ADAM10 inh 20*, proKLK7 act 0, Pemphigus Ab inh 97, MPTP inh 0, ADAM17 inh 3, ADAM10 confirm 1 and ADAM17 counter 0.
